Measurements as given in ChEMBL document CHEMBL4513216, “Probing the Open Global Health Chemical Diversity Library for Multistage-Active Starting Points for Next-Generation Antimalarials” (ACS Infect Dis, 2020).
In all, about 69,000 compounds went through this assay and about 8,600 (12%) showed an effect of 50% or more. This excerpt belongs to a sample that is enriched for strong results.

system: Plasmodium berghei; test: Screen against P. berghei liver stage (PbLuc), transformed with Luciferase, at 10uM; type: functional, HepG2; details: tested at 10 uM

| Structure (SMILES) | INHIBITION [%] |
| --- | --- |
| c1ccc(Cc2noc(CN3CCCC3Cn3cccn3)n2)cc1 (stereo not drawn) | 1.78 |
| CN(CCCc1n[nH]c(N)c1C#N)C(=O)NC1CC1 | 23.6 |
| CC(NC(=O)CN(C)S(C)(=O)=O)c1nnc2n1CCCCC2 (stereo not drawn) | 38.6 |
| COCC(=O)NCCc1ccc(Cl)s1 | 28.4 |
| Cc1nc(CN2CCCC(NCCOc3ccccc3C#N)C2)no1 (stereo not drawn) | 44.1 |
| COc1ccccc1OCc1cc(C(=O)N2CC(O)C2)n[nH]1 | -34.5 |
| CCc1cc(NCc2cc3n(n2)CCCN(S(C)(=O)=O)C3)nc(C)n1 | 53 |
| CCc1cnc(NCCCOC2CCCC2)nc1 | -27 |
| Cc1nc(-n2cnnc2)ccc1-c1cccc2c1CCNC2 | 61.1 |
| Cc1cnn(CCNCc2nc(-c3ccccn3)no2)c1 | -50.5 |
| Cc1cc(OCC(=O)N2CCCC2c2noc(C)n2)no1 (stereo not drawn) | 2.97 |
| Cc1ccc([C@]2(O)CC[C@H]3CN(Cc4ccc(Cl)cc4Cl)C[C@H]32)nc1 | 93.1 |
| CC(C)(C)NC(=O)COc1ccc(CNCc2ccccn2)cc1 | -6.39 |
| O=C1[C@H]2CN(C3CCOCC3)C[C@H]2CN1Cc1cccc(F)c1 | 1.48 |
| CCNc1cc2c(nn1)CCN(C(=O)c1ccoc1)C2 | 39.2 |
| Fc1ccc(NCc2nnsc2Cl)c(OC(F)F)c1 | 47.4 |
| Cc1ncc2c(n1)CCCC2NC(=O)c1ccccc1C(=O)O (stereo not drawn) | 11.6 |
| CC(C)N(Cc1ccccn1)C(=O)CCOc1cccc(F)c1 | -1.32 |
| Cc1cc(NC(=O)C(C)N2CCN(c3ccc(C#N)cc3F)CC2)no1 (stereo not drawn) | 55 |
| CS(=O)(=O)N1CCC(NC(=O)COc2ccc(Cl)c(Cl)c2)CC1 | 27.4 |
| CCCc1n[nH]c(C2CN(CCc3cccs3)CCO2)n1 (stereo not drawn) | -23.9 |
| CC(C)NC(=O)C1(CC2CC(c3ccc(F)cc3)=NO2)CCNCC1 (stereo not drawn) | 65.7 |
| N#CCCCS(=O)(=O)N1CCC(CSc2ccccc2)C1 (stereo not drawn) | -18.7 |
| Nc1cc(CCC2CN(Cc3cccc(C(=O)O)c3)CCO2)ccn1 (stereo not drawn) | 45.6 |
| O=C(NC1COC2(CCN(Cc3ccccn3)CC2)C1)c1ccccn1 (stereo not drawn) | -8.69 |
| c1cc(-c2nnc(C3CCCN(CC4CCCCC4)C3)o2)ccn1 (stereo not drawn) | 38.8 |
| COc1ccc(OC)c(C2CCN(C3CCOCC3)C2)c1 (stereo not drawn) | -68.6 |

| Structure (SMILES) | INHIBITION [%] |
| --- | --- |
| CC(CN1CCOCC1)NC(=O)c1cc(Cl)c2c(c1)OCO2 (stereo not drawn) | 29.8 |
| CC(C)c1nn(C)c(N(C)C)c1CNCCC(=O)NC1CCCC1 | 35.8 |
| COc1ccc(C2CCCN2Cc2cnn(C)c2)cc1 (stereo not drawn) | 34.5 |
| Cc1ccoc1C(=O)N1C[C@@H](N2CCN(C)CC2)[C@H]2OCCC[C@H]21 | -26.5 |
| Cc1cnn(CC2CCCCN2CCS(C)(=O)=O)c1 (stereo not drawn) | 17.4 |
| Cc1cc(C(=O)N2CCc3ncnc(-c4cnn(C)c4)c3CC2)no1 | 0.618 |
| CCn1cc(CN2CCc3nc(N4CCOCC4)nc(O)c3CC2)cn1 | 29.6 |
| CCCNC(=O)C1CCN(CC(O)c2ccccc2C(F)(F)F)CC1 (stereo not drawn) | -4.12 |
| CN(C)S(=O)(=O)N1CCC2(COCc3cnc(NCC4CC4)nc32)C1 (stereo not drawn) | 62.8 |
| Cc1c[nH]c(C(=O)N2CCn3nc(C(=O)NC4CC4)cc3C2)n1 | 53.7 |
| COc1ncccc1CN1C[C@H]2CCN(c3ccc(C)nn3)C[C@H]2C1 | 41.4 |
| Cc1noc(C(C)C)c1C(=O)N1CCC(n2cccn2)CC1 | 26.5 |
| O=C(NCC1CCCCC1)NC1CCCc2c1cnn2CCO (stereo not drawn) | 55.1 |
| c1ccc(C(Cn2cccn2)Nc2cnccn2)cc1 (stereo not drawn) | 31.2 |
| c1nc2c(c(N3CCOC(Cn4cncn4)C3)n1)CCC2 (stereo not drawn) | -26.9 |
| CN(C)C(=O)NC1COC2(CCN(Cc3ccc(Cl)c(F)c3)CC2)C1 (stereo not drawn) | 39.2 |
| Cc1ncc(CN(C)Cc2nc3cc(Cl)ccc3n2C)s1 | 74 |
| CC(=O)NCc1ccc(C(=O)N2CCCC2c2cnn(C)c2)cc1 (stereo not drawn) | -12.1 |
| COc1ccnc(CN2CCCC(CCc3ccc(F)cc3)C2)c1OC (stereo not drawn) | 94.8 |
| COc1cccc(CN2CCCC3(CCN(C(=O)[C@H]4CCCO4)C3)C2)c1 (stereo partly drawn) | 13.2 |
| COCC(=O)N[C@H]1C[C@@H](C(=O)NCCc2cccc(Cl)c2)N(C)C1 | 31.1 |
| Cc1noc(C)c1CC(=O)N1CCCC(Cn2ccnc2C)C1 (stereo not drawn) | 44.7 |
| Cc1ccc(C2(O)CCN(C(=O)c3cccc(S(C)(=O)=O)c3)CC2)nc1 | -6.09 |
| COc1ccccc1C1=NOC(CC2(C(=O)NC(C)C)CCOCC2)C1 (stereo not drawn) | -29.8 |
| N#CCCN(Cc1ccccn1)C(=O)c1cccc(CN2CCCC2)c1 | 61.8 |
| NC(=O)c1ccc(NC(=O)Cn2cc(I)cn2)cc1 | 40 |
